Source: PubChem BioAssay AID1508622 (National Center for Advancing Translational Sciences (NCATS), 2021)
Unmarked numbers belong to inactive results. Calls of active or inactive are those of the source. Calls follow the shape of the dose curve; as a rule, active = well fitted activation curve with a large enough effect; inconclusive = small, poorly fitted or top-dose-only effect; inactive = no such curve, though single readings can be large or run the other way.

Test: Confirmatory qHTS for Identification of Small Molecule Activators of Huntingtin-Antisense Promoter Activity
Conditions: HEK293 HTT-AS promoter firefly luciferase reporter, 24 h; series mostly up to 57.5 µM; activity change, positive = activation: at the top concentration
How it was run: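 HEK293 luciferase reporter cells, 2,500/well, cultured 24 h, then exposed to compounds at up to 57.5 uM final for 24 h at 37C. Firefly luciferase luminescence read; normalized to vehicle (0%) and zero RLU (-100%).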
Potency is read from the fitted curve at half-maximal effect.

| SMILES | activity change, positive = activation | Potency |
| --- | --- | --- |
| CCCOC(=O)c1cccc(NC(=O)c2c(-c3ccccc3Cl)noc2C)c1 | -33.5% |  |
| CCCc1cc(N2CCN(c3cccc(C)c3C)CC2)n2cnnc2n1 | -72.5% |  |
| Cc1ccc(C)c(N2CCN(S(=O)(=O)c3ccc(C(=O)N(C)C)s3)CC2)c1 | -84.7% |  |
| CCc1cccc(C)c1NC(=O)Cn1cc2c(n1)CCCC2 | -85.6% |  |
| COc1ccc(C2=CC(c3ccccc3Cl)n3nc(-c4ccc(Cl)cc4)nc3N2)cc1 (centres undefined) | -11.4% |  |
| COc1ccc(NC(=O)CN2C(=O)C(C)(C)c3ccccc32)cc1Cl | -50.7% |  |
| CCN(c1ccccc1)S(=O)(=O)c1c(-c2ccc(C)cc2)csc1C(=O)OC | -32.5% |  |
| COc1cc(CCC(=O)NCc2ccc3c(c2)CCN3C(=O)c2ccccc2)cc(OC)c1OC | -12.6% |  |
| Cc1nnc(N2CCC(C(=O)NCCc3ccccc3Cl)CC2)c2nn(-c3ccccc3)c(C)c12 | -37.7% |  |
| CC(C)(C)C(=O)NCCc1nc2ccccc2n1CCCCOc1ccccc1 | -29.6% |  |
| Cc1ccc(CN2CCCn3nc(C(=O)NCc4ccc(OC(C)C)cc4)cc3C2=O)cc1 | -86.8% |  |
| COc1ccccc1CCNC(=O)C(=O)NCC(c1cccs1)S(=O)(=O)c1ccccc1 (centres undefined) | -27% |  |
| COc1ccccc1N=c1scc(-c2ccc(S(=O)(=O)N3CCCC3)cc2)n1C | -78% |  |
| CCc1ccc(NS(=O)(=O)c2c(C)nc3sc(CC)nn3c2=O)cc1 | -21.7% |  |
| CCCOc1cccc(NC(=O)c2c(-c3ccccc3Cl)noc2C)c1 | -24.2% |  |
| N#Cc1ccccc1S(=O)(=O)N1CCC(Oc2ccc(-n3cnnn3)cc2)CC1 | -83.7% |  |
| COc1cccc(-c2nc(CS(=O)CC(=O)N3CCN(c4cccc(C(F)(F)F)c4)CC3)c(C)o2)c1 (centres undefined) | -59.5% |  |
| CSc1ccc(CCNC(=O)C2CCCN(S(=O)(=O)N(C)c3ccc(F)cc3)C2)cc1 (centres undefined) | -67.7% |  |
| COc1cc(OC)cc(C(=O)Oc2c(Sc3ccccc3)c(C)nn2C(C)(C)C)c1 | -27% |  |
| CCOC(=O)c1ccc(Nc2nc3nonc3nc2Nc2cccc(C)c2C)cc1 | -92.9% |  |

| SMILES | activity change, positive = activation | Potency |
| --- | --- | --- |
| COc1ccc(Cn2c(SCc3ccc(C(=O)NC4CCCCC4)cc3)nc3ccncc32)cc1 | -30.4% |  |
| COc1cccc([C@@H](C)NCCCc2ccccc2Cl)c1 | -23.4% |  |
| COc1cc(CN(C(=O)c2ccc(OC(C)C)cc2)c2ccccn2)cc(OC)c1OC | -86.4% |  |
| Cc1nc(Nc2n[nH]c3c2CN(C(=O)N[C@H](CN(C)C)c2ccccc2)C3(C)C)c2sccc2n1 | 7.14% |  |
| CC(=O)Nc1ccc(S(=O)(=O)Nc2cc(-c3cn4ccccc4n3)ccc2C)cc1 |  | 10.7 µM (active) |
| O=C(Nc1ccc(S(=O)(=O)N(Cc2ccccc2)c2ccccc2)cc1)c1ccc(F)cc1 | -73.5% |  |
| CCCCOc1ccc(CNC(=O)c2cc3n(n2)CCCN(Cc2ccc(C)cc2)C3=O)cc1 | -89.4% |  |
| Cc1ccccc1C(=O)Nc1nc(-c2ccc(Br)cc2)ns1 | -93.2% |  |
| Cc1cc(Nc2sc(C(=O)c3ccc(F)cc3)c(N)c2C(=O)Nc2ccc(F)cc2)ccc1Cl | -75.4% |  |
| CCOc1ccc(-n2c(/C=C/c3cccc(F)c3)nc3cc(OC)c(OC)cc3c2=O)cc1 | -47.7% |  |
| Cn1c(CN2CCCCC2)nc2cc(NC(=O)c3ccc(Cl)cc3)ccc21 | -74.8% |  |
| CSc1cccc(NC(=O)C2CCN(S(=O)(=O)c3ccc4[nH]c5c(c4c3)CCCCC5)CC2)c1 | -16.3% |  |
| COc1cccc(NC(CNS(=O)(=O)c2ccc(Cl)cc2)c2ccccc2)c1 (centres undefined) | -76.1% |  |
| CCC(=O)N1CCCc2cc(S(=O)(=O)N3CCC(C(=O)Nc4ccc(F)c(F)c4)CC3)ccc21 | -38.3% |  |
| N#CCNC(=O)c1ccc(-c2ccnc(Nc3ccc(N4CCOCC4)cc3)n2)cc1 | -24.8% |  |
| CCCCN1C(C(=O)c2ccccc2)=C(OC(C)=O)c2ccccc2S1(=O)=O | -45.9% |  |
| O=S(=O)(Nc1ccc(OC(F)(F)F)cc1)c1ccc(N2CCCCS2(=O)=O)cc1 | -94.4% |  |
| Cc1ccc(Cn2c(SCc3ccc(C(=O)NC4CCCC4)cc3)nc3ccncc32)cc1 | -33.5% |  |
| CCc1cccc(NS(=O)(=O)c2ccc3c(c2)CC(C)N3C(=O)C2CC2)c1 (centres undefined) | -83.2% |  |
